# Measured values published in the supplement of paper PMC10338343.
# ± gives the standard deviation.
# System: EfPiwi piRISC loaded with piRNA #1 (26 nt)
# Assay: pre-steady-state target cleavage rate (min^-1); auxiliary factor: 500 nM Ephydatia muelleri Gtsf1; guide: piRNA #1 5'p-UGAGGUAGUAGGUUGUAUAGUAUCCA; MIWI and MILI are mouse PIWI proteins and EfPiwi is from a freshwater sponge; tags in brackets are library labels; higher = faster piRNA-guided slicing of the target
# Summary of the method: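 The pre-steady-state cleavage rate came from a burst-and-steady-state fit to pooled data from three Cleave-'n-Seq trials, in which uncleaved targets were sequenced and normalised to depth and to weakly complementary targets. Each reaction held 0.1 nM transcribed, DNA-blocked target RNA library and 1 nM active affinity-purified piRISC carrying one synthetic guide, with or without 500 nM GTSF1 partner protein, in HEPES–potassium acetate buffer at 33 °C for 0–8 or 0–960 min. k3 was capped at 0.0001 min^-1.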
row,Sequence,pre-steady-state target cleavage rate
1,GGAGACCAUACUAUACAACCUUCUACGUCA,0.00387 ± 0.0029
2,GGAGUGGAUACUAUACAACCUACAACGUCA,0.00302 ± 0.0017
3,GGAGACCUAUGAUAUCAACCUACUACCAUCA,< 0.0001
4,GGAGAGGAUACUUUUCAACCUACUACCUCA,0.00409 ± 0.004
5,GGAGACCUAACUAUACAAACCUACUACCUCA,0.00462 ± 0.0028
6,GGAGACCUAUGUAUACAACCUACAUGCUCA,< 0.0001
7,GGAGAGGAUACUAUACCAACCUACUACCUCA,0.00837 ± 0.0039
8,GGAGAGGAUACUAUACAACCUUACUACCUCA,0.00845 ± 0.0045
9,GGAGACCAUACUAUACAACCUACUAGGUCA,0.00366 ± 0.0023
10,GGAGUGGAUACUAUACAACCUGACUACCUCA,0.00415 ± 0.002
11,GGAGACGAUACUAUACAACCUUCUACCUGA,0.0056 ± 0.0024
12,GGAGAGGAUACUAUACAACCUACUACAUCA,0.00573 ± 0.0027
13,GGAGAGGAUACUAUACAACCUACUUGGAGA [g7:g25:cont:t1A],0.00281 ± 0.0022
14,GGAGUGGAUACUAUACAACCUACAAGCUCA,0.00192 ± 0.0017
15,GGAGACCAUACUAUACAACCUACUAGCACA,0.00447 ± 0.0023
16,GGAGACCUAACUAUACAAGCUACUACCUCA,0.00482 ± 0.0028
17,GGAGACCAUACUAUACAACCUUACUACCUCA,0.00561 ± 0.0036
18,GGAGACCUAUCUAUACAACCUAGUACGUCA,0.00316 ± 0.0024
19,GGAGAGGAUACUAUACAACCUAGCUACCUCA,0.0038 ± 0.0017
20,GGAGACCAUACUAUACAACCUAGUACCUGA,0.00278 ± 0.0021

row,Sequence,pre-steady-state target cleavage rate
1,GGAGUGGAUACUAUACAACCUAGCUACCUCA,0.003 ± 0.0015
2,GGAGACCAUACUAUACAACCUACAUGGAGA [g8:g23:cont:t1A],0.00382 ± 0.0038
3,GGAGACCAUACUAUACAACGUACUAGCUCA,0.00358 ± 0.0035
4,GGAGUGGAUACUAUACAACCCUACUACCUCA,0.00375 ± 0.0023
5,GGAGUGGAUACUAUACAGACCUACUACCUCA,0.0116 ± 0.0053
6,GGAGAGGAUACUAUACAACCUCACUACCUCA,0.00378 ± 0.0026
7,GGAGACCUAACAAAACAACCUACUACCUCA,0.00903 ± 0.0046
8,GGAGACCUAACUAUACAACCUAGUACGUCA,0.00403 ± 0.0029
9,GGAGACCUUACUAUACAACCACUACCUCA,0.0103 ± 0.0057
10,GGAGACCAUACUAUACAACCCUACUACCUCA,0.00693 ± 0.0035
11,GGAGUGGAUACUAUACAACCUAGUUCCUCA,0.00239 ± 0.0021
12,GGAGAGGAUACUAUACAACCAAGUACCUCA,0.00282 ± 0.002
13,GGAGUGGAUACGUAUACAACCUACUACCUCA,0.082 ± 0.03
14,GGAGACGAUACUAUAGAACCUAGUACCUCA,0.0018 ± 0.0015
15,GGAGACCUAACUAUACAACCUACUACCCA,0.00326 ± 0.0026
16,GGAGACCUAACUAUACAAGCCUACUACCUCA,0.00432 ± 0.0033
17,GGAGACGAUACUAUACAACCUACUUGGUCA,0.00312 ± 0.0021
18,GGAGAGGAUACUAUACAACCUCCUACCUCA,0.0065 ± 0.0026
19,GGAGACCAUACUAUACAACGCUACUACCUCA,0.0082 ± 0.0044
20,GGAGUGGAUACUAUACAUCCUACUACCACA,0.00415 ± 0.0017
